Screens: PubChem BioAssay, The Scripps Research Institute Molecular Screening Center
Most compounds without a hit are left out; they make up all but 5.7% or so of the library.
DAX1 inh-1: NR0B1 (DAX1) inhibition. AID 504766. inhibition, % at 6.75 µM. actives 0.99% (n = 340,000). HEK293 Gal4-DAX1 luciferase reporter, luminescence;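 active = inhibition above the mean over all tested compounds plus 3 SD, cut at about 4.2% in these data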;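 note: inhibition shows as a rise in luminescence from relieved DAX1 repression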
ssDAF-12 act: activators of S. stercoralis DAF-12 nuclear receptor | HEK293 ssDAF-12/GRIP1 lit1-tk-luc reporter, luminescence; % of 3 µM dafachronic acid response | activation, % at 6.8 µM | actives 1% (n = 370,000) | AID 652126;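 active = activation above the mean over all tested compounds plus 3 SD, cut at about 0.9% in these data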
DAX1 inh-2: inhibitors of DAX1 repression of SF-1 activated StAR promoter; HEK293T StAR-luciferase reporter, SF-1/DAX-1 repression relief; inhibition, % at 6.8 µM; actives 1.1% (n = 370,000); AID 652010;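 active = inhibition above the mean over all tested compounds plus 3 SD, cut at about 3.6% in these data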;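 note: higher inhibition means more luminescence from relief of DAX-1 repression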
hcDAF12 agonist: activates DAF-12 receptor from parasite H. contortus; HEK293 hcDAF-12 lit1-tk-luc reporter, luminescence; 0% DMSO, 100% Δ7-dafachronic acid; activation, % at 6.8 µM; actives 1.4% (n = 370,000);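 active = activation above the mean of all tested compounds plus 3 SD, cut at about 5.5% in these data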
hgDAF12 agonist: activates the H. glycines DAF-12 receptor ligand-binding domain | HEK293 GAL4-hgDAF12 UAS-luciferase reporter, agonist luminescence; normalized to butyrate control | activation, % at 6.8 µM | actives 1.8% (n = 370,000) | AID 687014;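 active = activation above a cutoff set at the mean of all screened compounds plus 3 SD, cut at about 10% in these data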
AHR activator: activators of human aryl hydrocarbon receptor; P35869; activation, % at 5 µM; AHR-responsive luciferase reporter cells, luminescence; actives 2.5% (n = 320,000); in the data active = activation above about 47%
Target sequence (P35869 whole entry, looked up): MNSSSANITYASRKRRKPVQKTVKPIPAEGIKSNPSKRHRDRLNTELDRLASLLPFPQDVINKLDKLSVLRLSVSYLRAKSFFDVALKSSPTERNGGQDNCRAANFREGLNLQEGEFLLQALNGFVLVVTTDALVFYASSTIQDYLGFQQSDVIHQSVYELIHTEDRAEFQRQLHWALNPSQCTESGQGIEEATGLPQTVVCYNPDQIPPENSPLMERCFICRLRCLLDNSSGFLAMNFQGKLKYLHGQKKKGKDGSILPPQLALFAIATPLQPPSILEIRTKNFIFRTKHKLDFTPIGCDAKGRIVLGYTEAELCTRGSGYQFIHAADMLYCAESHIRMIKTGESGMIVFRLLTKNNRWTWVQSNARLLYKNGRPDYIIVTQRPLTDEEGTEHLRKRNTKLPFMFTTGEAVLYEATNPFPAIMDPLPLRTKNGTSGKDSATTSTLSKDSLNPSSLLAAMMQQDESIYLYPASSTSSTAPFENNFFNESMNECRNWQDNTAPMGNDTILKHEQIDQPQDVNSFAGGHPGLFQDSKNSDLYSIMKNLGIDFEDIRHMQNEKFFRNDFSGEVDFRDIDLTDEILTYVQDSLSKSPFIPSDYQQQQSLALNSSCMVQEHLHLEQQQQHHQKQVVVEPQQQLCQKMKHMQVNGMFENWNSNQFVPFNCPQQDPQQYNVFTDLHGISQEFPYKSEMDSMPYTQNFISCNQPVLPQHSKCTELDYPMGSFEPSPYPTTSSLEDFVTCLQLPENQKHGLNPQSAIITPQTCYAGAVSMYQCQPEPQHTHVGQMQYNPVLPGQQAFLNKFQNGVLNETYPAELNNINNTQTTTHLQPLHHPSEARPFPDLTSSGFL
Hits are given with their value; n = inactive; x = no result shown.

SMILES | DAX1 inh-1 | ssDAF-12 act | DAX1 inh-2 | hcDAF12 agonist | hgDAF12 agonist | AHR activator
CC(C)NC(=S)N=Nc1c(O)[nH]c2ccc(C(C)C)cc12 | n | n | n | n | n | 67
Cn1c(=O)c(C(=O)Nc2ncccc2O)c(O)c2ccccc21 | n | n | n | n | n | 77
CC1=C(C(=O)OCC2CCCO2)C(c2coc3ccccc3c2=O)C2=C(CCCC2=O)N1 (centres undefined) | 4.2 | n | n | n | n | n
COc1ccc(NC(=O)c2sc(NC(=O)C3CC3)nc2C)cc1 | n | n | n | n | n | n
Cc1cc(C)c(C#N)c(Oc2ccccc2Br)n1 | n | n | n | n | n | n
Cn1c(SCc2ccc(C#N)cc2Cl)nc2ccccc21 | 4.3 | n | n | n | 12 | n
NNC(=O)c1ccc(CSc2n[nH]c(=O)[nH]c2=O)cc1 | n | n | n | n | n | n
CCCCOc1ccc(C(=O)N2CCNC(=O)C2CC(=O)OC(C)C)cc1 (centres undefined) | n | 1.9 | n | n | n | n
CC(=O)Nc1ccc(S(=O)(=O)Nc2cccc(NC(=O)c3ccco3)c2)cc1 | n | n | n | n | n | n
Cc1nn2cc(-c3ncc(C(F)(F)F)cc3Cl)cnc2c1Br | x | n | n | n | 13 | n
Fc1ccc(-n2nnc(-c3ccnc4ccccc34)n2)cc1 | n | n | n | n | n | 54
COc1cccc(N2CCN(C(=O)CN3C(=O)NC4(CCCC4)C3=O)CC2)c1 | n | n | n | n | n | n
COc1cc(Nc2c3ccccc3nc3ccccc23)cc(OC)c1OC | n | n | n | 5.7 | n | n
CC1(C)CN(c2ccccc2)C(=O)[C@H]1CC(=O)Nc1ccccc1 | n | n | n | n | n | x
O=C(/C=C/c1ccc(S(=O)(=O)N2CCOCC2)cc1)NCc1ccccc1Cl | n | n | n | n | n | n
COc1coc(C(O)C[N+](=O)[O-])cc1=O (centres undefined) | n | n | n | n | n | n
Cc1cc2c(cc1C)/C(=N/NC(=O)c1ccccn1)CCC2 | x | n | n | n | 10.7 | n
CC(=O)CSc1nnc(-c2ccc(S(=O)(=O)N3CCOCC3)cc2)n1C | 5.4 | n | n | n | n | n
CCOc1ccc(NC(=O)c2cc(S(=O)(=O)N3CCCCC3)c[nH]2)cc1 | n | n | n | n | n | 48
Nc1ccccc1S(N)(=O)=O | n | n | n | n | n | n
COc1ccccc1C(=O)Nc1sc2c(c1C(N)=O)CCCC2 | n | 0.9 | n | n | n | 55.2
Cc1ccsc1/C=C1\SC(N)=NC1=O | n | n | n | n | n | n
Cc1cccn2c(CN(C)C3CCOC3)c(C(=O)N3CCCCC3)nc12 (centres undefined) | 4.3 | n | n | n | n | n
O=C(O)c1ccc2c(c1)C(=O)N(CCc1c[nH]c3ccccc13)C2=O | n | n | n | 5.8 | n | x
O=C(Nc1cccc(O)c1)c1cc(-c2ccco2)on1 | n | n | n | n | 11.1 | n
SMILES | DAX1 inh-1 | ssDAF-12 act | DAX1 inh-2 | hcDAF12 agonist | hgDAF12 agonist | AHR activator
CC(C)CC(N)c1csc(Nc2cnccn2)n1 (centres undefined) | x | n | n | n | n | x
Nc1ccc2nc(Cc3ccccc3)[nH]c2c1 | 4.6 | n | n | n | n | n
O=C(N/N=C/c1ccc(O)cc1)c1cncc(Br)c1 | n | n | n | n | n | n
O=C(CSc1ccccc1)Nc1nc2ccccc2[nH]1 | n | n | n | n | n | n
CCn1cnc2c(NCc3cccnc3)nc(C#N)nc21 | x | n | x | n | n | x
CCCc1nc2ccc(Br)cn2c1Cc1ccccc1 | x | n | n | n | n | x
CC1CN(S(=O)(=O)c2cccc(C(=O)Nc3ccc(S(=O)(=O)NC4=NCCCCC4)cc3)c2)CC(C)O1 (centres undefined) | n | n | n | n | n | n
Cc1ccc(CSc2nnc(SCC(=O)N/N=C/c3ccc(C(=O)O)cc3)s2)cc1 | 4.3 | n | n | n | n | n
COC(=O)COc1ccsc1C(=O)OC | 4.2 | n | n | n | n | n
Cc1c(N)cccc1-c1nc2ccccc2[nH]1 | n | n | n | n | n | n
Cc1cc(Cl)nc(SCC(=O)c2ccccc2)n1 | n | n | n | n | n | 61
Cc1ccc(CNC(=O)C2CCCN(c3cnccn3)C2)cc1 (centres undefined) | n | n | n | n | n | 58.0
